PABP FP inh = blocks human PABP binding to poly(A) RNA. P11940. fluorescence polarization. calls only at 35 µM. actives 1% (n = 290,000). AID 2014;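 note: calls also rest on retests at 20 µM and on dose response follow-up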
eIF4E-4G inh = inhibitors of eIF4E and eIF4G interaction in translation initiation; TR-FRET eIF4E-eIF4GI(517-606) binding, 2 h; P63073+Q04637; inhibition, % at 21.7 µM; actives 0.37% (n = 220,000);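 active = inhibition above about 30%, limit read from the data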;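 note: 0% = full FRET control wells and 100% = background wells lacking eIF4GI fragment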
eIF4H inh = inhibitors of RNA binding by human eIF4H | eIF4H fluorescence polarization binding assay | inhibition, % at 35 µM | actives 0.94% (n = 290,000) | AID 2012;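 note: calls also rest on retests at 20 µM and on dose response follow-up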
14-3-3 Bad inh = disrupts binding of bovine 14-3-3 zeta to phospho-Bad peptide. inhibition, % at 21.7 µM. TR-FRET 14-3-3zeta/Dy647-pBad peptide displacement, 1 h. P63103. actives 0.71% (n = 220,000);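 active = inhibition above about 70%, limit read from the data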;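 note: 0% = full 14-3-3 plus peptide FRET controls and 100% = background without 14-3-3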
PABP1 MLLE inh = blocks PAM2 peptide binding to the PABP1 MLLE domain; P11940; GST-MLLE / FITC-PAM2 fluorescence polarization; inhibition, % at 20 µM; actives 0.36% (n = 360,000); in the data active = inhibition above about 35%, passing the limit was not always enough;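 note: plate controls were DMSO wells with GST-MLLE for no effect and wells lacking GST-MLLE protein for full effect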
* marks the source's active call; other numbers are inactive results; i = inactive; ? = inconclusive; . = no result shown; + = active, no number; [ ] = remark or other dose. Hits are enriched below; roughly 1.9% of the tested compounds scored in any of these assays. Unless noted, the rule behind the calls is not given here.

SMILES | PABP FP inh | eIF4E-4G inh | eIF4H inh | 14-3-3 Bad inh | PABP1 MLLE inh
COc1cc2c(cc1NC(=O)Nc1ccc(C)cc1)oc1ccccc12 | i | -1.8 | -5.4 | -11.7 | 2.7
N#Cc1ccc(-c2csc(NC3=NCCCCC3)n2)cc1 | i | 53.3*[fluorescence artefact?] | 5.1 | 12.2 | 12.6
COc1ccccc1NC(=O)CSC1=NCCN1 | i | 1.4 | 3.3 | -3.4 | 30.1
O=C(NC(=S)N1CCN(C(c2ccccc2)c2ccccc2)CC1)c1ccc(S(=O)(=O)N2CCOCC2)cc1 | i | -1.5 | 5.3 | -10.5 | 8.8
CCN(CC)C(=O)[C@H]1C[C@H](CC(=O)NCCCn2ccnc2)C(=O)N2CCc3c([nH]c4cc(CCC(=O)N(C)C)ccc34)[C@]12C | . | . | . | . | -1.8
Cc1cccc(N2C(=S)NC3c4cc(Cl)ccc4OC2(C)C3C(=O)N(C)C)c1 (centres undefined) | i | -2.1 | 1.0 | -7.1 | 17.1
COC(=O)c1ccc(CNC(=O)c2c3c(nc4ccccc24)CCN(Cc2ccccc2)C3)cc1 | + | 3.9 | 86.6* | 4.1 | -20.3
CN1CCN(CCCC(=O)c2ccc(F)cc2)CC1 | i | 10.5 | -6.7 | 85.7* | -12.8
Nc1c(C(=O)Nc2ccccc2)sc2nc(-c3ccco3)ccc12 | + | 2.5 | 75.3* | 76.1*[fluorescence artefact?] | -16.2
COC(=O)C(Cc1ccc(O)cc1)NC(=O)Cn1cc(C)c(=O)[nH]c1=O (centres undefined) | . | . | . | . | -12.3
O=C(CCl)N1N=C(c2ccco2)CC1c1ccco1 (centres undefined) | + | . | 53.9* | . | 7.0
Cc1cccc(NC(=S)NC(=O)CCc2ccccc2)c1 | i | -2.2 | 0.7 | 76.5* | 23.8
CC(=O)c1ccc(NC(=S)NC(=O)/C=C/c2ccco2)cc1 | + | . | 61.9* | . | 25.6
CC(=NNC(=S)N1CCN(c2ccccn2)CC1)c1nccs1 | . | . | . | . | 16.3
Cc1ccc2nc(-c3ccc(N4C(=NC(=O)CCC(=O)O)SC5CS(=O)(=O)CC54)cc3)sc2c1 (centres undefined) | + | 10.9 | 69.5* | 11.4 | -10.2
CCOc1ccc(S(=O)(=O)NCCOC)cc1C | i | 1.0 | -0.2 | 72.9* | -1.7
CN(C(=O)c1cccc(NC(=O)Cc2ccc(NC(=O)C3CCN(C(=O)C4CC4)CC3)cc2)c1)C1CCCC1 | . | . | . | . | 8.2
Cc1cccn2c(=O)c(C=O)c(N3CCN(c4ccc(F)cc4)CC3)nc12 | + | -3.4 | 96.1* | 0.2 | 6.3
CC(C)(C)c1ccc(CCC2OCC(C[N+]3(C)CCOCC3)O2)cc1 (centres undefined) | i | 91.2* | -3.6 | -0.5 | -124.0
Cc1ccc(NC(=O)COc2ccc(N(C)C(=O)C(C)(C)C)cc2)cc1S(=O)(=O)N1CCCCC1 | . | . | . | . | 5.3
COc1ccc(/C=N/NC2=NCCCCC2)c(OC)c1 | + | -0.9 | + | 6.4 | -0.9
CC(C)c1ccc(NC(=O)Nc2nc(CN)cs2)cc1 | . | . | . | . | 5.0
Cc1cc(/C([O-])=C(/C(=S)Nc2ccc(F)cc2)[n+]2ccccc2)c(C)n1-c1ccc(F)cc1 | i | 3.0 | 66.7* | 4.9 | -23.2
O=C(NC(=S)Nc1ccc(S(=O)(=O)Nc2nccs2)cc1)c1ccccc1F | i | -1.2 | 2.9 | -5.3 | 27.3
COc1ccc(CCNC(=O)CCCN2C(=O)C(c3ccccc3)Oc3cccnc32)cc1OC (centres undefined) | i | . | -4.4 | . | -1.3
SMILES | PABP FP inh | eIF4E-4G inh | eIF4H inh | 14-3-3 Bad inh | PABP1 MLLE inh
Cc1ccc(S(=O)(=O)N2CCCCC2)cc1NC(=O)c1ccc(Br)o1 | . | . | . | . | 3.9
O=[N+]([O-])c1cc(Oc2cccnc2)cc([N+](=O)[O-])c1 | i | -1.6 | -3.4 | -2.3 | 2.9
Nc1cc2c3c(cccc3c1)C(=O)N(CCN1CCCC1)C2=O | + | 5.5 | 113.6* | 5.1 | 73.8
COc1ccc(-c2c(C)nn3c(N)c(C#N)cnc23)cc1OC | i | 38.2* | -9.6 | -4.7 | -0.5
COc1ccc(/C=N/Nc2nc(-c3cccnc3)nc3ccccc23)c(OC)c1 | i | 11.0 | -46.3 | 70.3* | -16.6
O=C(NC(=O)c1cc([N+](=O)[O-])ccc1Cl)C1=C(N2CCCC2)COC1=O | . | . | . | . | -2.8
CC(C)c1ccc(/C=N/NC(=O)c2nnn(-c3nonc3N)c2CN2CCOCC2)cc1 | i | . | -23.9 | . | 10.4
